In PubChem BioAssay AID720697 (Broad Institute, 2013):
Entries with a potency or affinity are not part of this list. Inconclusive results are not listed. Unmarked numbers belong to inactive results.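 How the source made its calls: active means signal loss with fitted half-maximal concentration at or below twice the top valid tested dose in every test run; inconclusive means runs disagree, flat 30 to 70% signal loss, or poor fit; inactive means all runs flat, opposite direction, or potency beyond limit.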

Test: general mammalian cell viability loss – inhibitor set, cherry-pick, set 2, cytotoxicity control for miR-122 modulator project, dose response (AID 720697);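 further: 0% = median of neutral control wells and -100% = MG132 positive control wells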
Settings: HEK293T viability, CellTiter-Glo luminescence, 48 h; series mostly up to 26 µM; activity change, negative = cytotoxicity: at the top concentration

| Compound | activity change, negative = cytotoxicity |
| --- | --- |
| CN1C(=O)c2cc(NC(=O)C3CCOCC3)ccc2OC[C@H]2O[C@H](CC(=O)NCc3ccc4c(c3)OCO4)CC[C@@H]21 | 128% |
| CC(C)(C)c1ccc(S(=O)(=O)NCCc2ccncc2)cc1 | 29.4% |
| Cc1ccc(S(=O)(=O)Nc2ccc3c(c2)C(=O)N(C)[C@@H]2CC[C@H](CC(=O)NCCc4ccncc4)O[C@@H]2CO3)cc1 | 147% |
| COCC(=O)N(C)C[C@H]1[C@H](c2ccccc2)[C@@H](CO)N1C(=O)NC(C)C | 101% |
| COC(=O)C[C@@H]1CC[C@H]2[C@@H](COc3ccc(NC(=O)c4ccc(F)c(F)c4)cc3C(=O)N2C)O1 | 77.2% |
| CCOc1cc(C(=O)NC(C)COC)cc(OCC)c1OCC (centres undefined) | 123% |
| C=CCc1c(OC)ccc2ccc(=O)oc12 | -1.92% [at 6 µM] |
| CN(C[C@H]1[C@H](c2ccccc2)[C@@H](CO)N1CC1CC1)C(=O)c1cccc(F)c1 | 87.6% [at 23.5 µM] |
| CN1C(=O)c2cc(NC(=O)Cc3ccccc3)ccc2OC[C@H]2O[C@@H](CC(=O)NC3CCC3)CC[C@H]21 | 49.9% |
| CC(C)C#Cc1ccc2c(c1)O[C@H](CN(C)C(=O)c1ccncc1)[C@H](C)CN([C@H](C)CO)S2(=O)=O | 10.8% |
| OC(c1cc(C(F)(F)F)nc2c(Cl)cc(Cl)cc12)C1CCCCN1 (centres undefined) | -42.2% |
| COCC(=O)N(C[C@H]1N[C@@H](CO)[C@@H]1c1ccc(C2=CCCC2)cc1)C(C)C | 27% |
| COCC(=O)N1[C@H](CO)[C@@H](c2ccccc2)[C@H]1CNC(=O)c1ccccn1 | 106% [at 23.5 µM] |
| COCC(=O)N(C[C@H]1[C@H](c2ccccc2)[C@H](CO)N1C(=O)NC(C)C)C(C)C | 33.3% [at 23.5 µM] |
| COC(=O)C[C@H]1CC[C@@H]2[C@@H](COc3ccc(NC(=O)c4ccc(F)c(F)c4)cc3C(=O)N2C)O1 | 82% |
| CC(C)c1ccc(NC(=O)C[C@H]2CC[C@H]3[C@@H](COc4ccc(NC(=O)Nc5ccc(F)c(F)c5)cc4C(=O)N3C)O2)cc1 | -6.32% |
| CCCNC(=O)C[C@@H]1CC[C@@H]2[C@H](COc3ccc(NC(=O)Nc4ccccc4F)cc3C(=O)N2C)O1 | 55% |
| COC(=O)C[C@H]1CC[C@@H]2[C@@H](COc3ccc(NC(=O)c4cscn4)cc3C(=O)N2C)O1 | 17.7% |
| Cc1ccc(-c2noc(CCC(=O)Nc3ccccc3C)n2)cc1 | 75.7% |
| C/C=C/c1ccc([C@H]2[C@@H](CNC(=O)c3ccncc3)N(C(=O)CC)[C@H]2CO)cc1 | 132% [at 23.5 µM] |

| Compound | activity change, negative = cytotoxicity |
| --- | --- |
| C[C@@H]1CN([C@H](C)CO)S(=O)(=O)c2ccc(-c3ccccc3)cc2O[C@@H]1CN(C)C(=O)c1ccc2c(c1)OCO2 | 33.4% |
| CCCNC(=O)C[C@@H]1CC[C@@H]2[C@@H](COc3ccc(NS(=O)(=O)c4ccccc4C)cc3C(=O)N2C)O1 | 43.8% |
| C/C=C/c1ccc([C@@H]2[C@H](CO)N(Cc3ccccn3)[C@H]2CNC(=O)CC)cc1 | 82.8% |
| O=C(COc1ccccc1F)N1CCc2ccccc2C1 | 15.7% |
| O=C(CN1CCOCC1)NC[C@@H]1N[C@@H](CO)[C@@H]1c1ccc(-c2ccccc2)cc1 | 97.3% [at 23.5 µM] |
| CCCNC(=O)C[C@H]1CC[C@@H]2[C@H](COc3ccc(NC(=O)c4cccs4)cc3C(=O)N2C)O1 | 31.6% |
| C[C@@H]1CN([C@@H](C)CO)C(=O)c2cccc(NC(=O)c3ccc(-c4nccs4)cc3)c2O[C@H]1CN(C)Cc1ccc2c(c1)OCO2 | -20.4% [at 23.5 µM] |
| Cc1ccc(C(=O)n2nc(-c3ccccc3)nc2NCc2ccco2)cc1 | 11.4% |
| CNC(=O)C[C@H]1CC[C@H]2[C@@H](COc3ccc(NC(=O)C(C)C)cc3C(=O)N2C)O1 | 58.9% |
| CN(C)CCCNC(=O)C[C@H]1CC[C@H]2[C@H](COc3ccc(NC(=O)c4cccc(F)c4)cc3C(=O)N2C)O1 | 30.3% |
| CC(=O)Nc1ccc2c(c1)C(=O)N(C)[C@H]1CC[C@@H](CC(=O)NCc3ccc4c(c3)OCO4)O[C@@H]1CO2 | 125% [at 23.5 µM] |
| COc1cccc(C(=O)Nc2ccc3c(c2)C(=O)N(C)[C@@H]2CC[C@H](CC(=O)NCc4ccc(F)cc4)O[C@@H]2CO3)c1 | -15.2% |
| CN(C)CCCNC(=O)C[C@H]1CC[C@H]2[C@@H](COc3ccc(NC(=O)c4ccccc4F)cc3C(=O)N2C)O1 | 42.9% |
| CCC(=O)N1[C@H](CN(CC)C(=O)c2ccccc2)[C@@H](c2ccccc2)[C@@H]1CO | 55.3% |
| COCC(=O)N(C)C[C@H]1Oc2cc(-c3ccccc3F)ccc2S(=O)(=O)N([C@H](C)CO)C[C@H]1C | 69.5% |
| CN1C(=O)c2cc(NC(=O)Nc3ccccc3Cl)ccc2OC[C@H]2O[C@H](CC(=O)O)CC[C@H]21 | 68.5% |
| CCN(C[C@H]1N[C@H](CO)[C@H]1c1ccc(C2=CCCC2)cc1)C(=O)c1cccnc1 | 8.01% |
| Cc1ccccc1NC(=O)Nc1ccc2c(c1)C(=O)N(C)[C@H]1CC[C@@H](CC(=O)O)O[C@H]1CO2 | 53.3% [at 23.5 µM] |
| COc1cc(C(=O)Nc2ccc(S(=O)(=O)N3CCCCC3C)cc2)cc(OC)c1OC (centres undefined) | 45.2% |
